Data on 40 molecules can be found in PubChem BioAssay (NCI).

Compounds without any hit were thinned out: in the full panel of roughly 79,000, 15% have a hit. Activity calls are given as the source filed them. Cut-off read from the data, not from the text of the source: active = growth inhibition above about 70%; inactive = the rest.

The first assay can be described thus: NCI Yeast Anticancer Drug Screen. Data for the bub3 strain (AID 167). To be noted: S. cerevisiae bub3 mutant strain, at 50.0 µM, hits give high values. The procedure, abridged:
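Mutant yeast screening strain plus compound; vehicle-treated cultures serve as the 0% inhibition reference.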
With `CN(C)N=Nc1ccccc1`, the growth inhibition is -1.65% (inactive).
The same measure, in the same setting: for `Cc1cccc(-c2cccc(C)c2C)c1C` the value was 4.2% (inactive); for `COc1ccc(-c2coc3cc(O)cc(O)c3c2=O)cc1`, 58.4% (inactive).
On the same count and under the same terms, under `COc1cc(Nc2cnc3ccc(C(F)(F)F)cc3n2)cc(OC)c1OC` stands -16.9% (inactive).
On the same count and under the same terms, for `O=C(O)c1[nH]ncc1[N+](=O)[O-]` the value was 11% (inactive).

The next assay can be described thus: NCI Yeast Anticancer Drug Screen. Data for the mlh1 rad18 strain (AID 175). To be noted: S. cerevisiae mlh1 rad18 strain growth inhibition; at 50.0 µM; hits give high values. The method, boiled down:
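Genetically defined yeast (DNA repair-deficient) exposed to compounds; growth inhibition determined relative to vehicle.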
As for `CC(C)C1OCC(CO)([N+](=O)[O-])CO1` (stereo not given), the growth inhibition is -6.15% (inactive).
With `CSc1nc(C)c2c(n1)N(c1ccc(Cl)cc1)CC2`, the growth inhibition is -30.4% (inactive).
On the same count and under the same terms, for `CCc1cccc(CC)c1NC(=O)/C=C/C(=O)O` the value was 4.1% (inactive); for `CCn1c(S)c(N=NC(=S)c2ccc3ccccc3n2)c2ccccc21`, 11.5% (inactive).
On the same count and under the same terms, for `O=C(O)CNC(=O)NC(Cc1ccccc1)C(=O)O` (stereo not given) the value was 8% (inactive).
Regarding `OC/C(I)=C(I)\C(I)=C(\I)CO`, the growth inhibition was 99.4% (active).
Turning to `CC(=O)C(N)=NCc1ccccc1`, the growth inhibition was 10.8% (inactive).
Same read-out and setting: for `Cc1cc2ccccc2nc1-c1ccncc1` the value was 1.2% (inactive); for `CC(C)(C)C1=NC(S)NC(CCC(=O)Nc2ccccc2[N+](=O)[O-])=C1` (stereo not given), -7.4% (inactive).
Turning to `COc1ccc2cc(C(=O)c3ccccc3)c(=O)oc2c1`, the growth inhibition is -13.6% (inactive).
Take `CCCCCCC1=CCCC1=O`: the growth inhibition is 11.5% (inactive).
For `N#Cc1cccc(O)c1`, the growth inhibition was 12% (inactive).
The same measure, in the same setting: for `O=C(c1nc2ccccc2[nH]c1=O)C(O)c1ccccc1` (stereo not given) the value was -2.2% (inactive).
For `O=c1[nH]c2cc([N+](=O)[O-])ccc2nc1/C(=N/Nc1ccccc1)C(O)c1ccco1` (stereo not given), the growth inhibition is 25.3% (inactive).
`CSc1ccc(OC(=O)Nc2ccc(Cl)c(Cl)c2)cc1C`: the growth inhibition was 95.1% (active).
Same read-out and setting: under `Cc1cc(O)c(C(C)C)cc1NC(=S)Nc1ccc(S(=O)(=O)c2ccc(NC(=S)Nc3cc(C(C)C)c(O)cc3C)cc2)cc1` stands 51.2% (inactive); under `CC1=C/C(=N\O)C(C(O)(C(F)(F)F)C(F)(F)F)C(C)(C)C1` (stereo not given), 2.9% (inactive).
`COc1cc2c(cc1OC)C(O)C(O)(CO)C(C(=O)O)C2c1cc(OC)c(OC)c(OC)c1` (stereo not given): the growth inhibition was 22.7% (inactive).
Same read-out and setting: under `O=C1SCC(O)=C1/C=N/Nc1nc2ccccc2o1` stands 12.3% (inactive); under `CC(=O)OCC1OC(n2nc(C#N)c(C#N)n2)C(OC(C)=O)C1OC(C)=O` (stereo not given), 1.15% (inactive).
The same measure, in the same setting: under `C/C=C/C=C1/OC(C)=C(C(=O)OCC)C1=O` stands -1.9% (inactive).
For the molecule `CCN(CC)CC#CCCCN(CC)CC`, the growth inhibition is -7.6% (inactive).
Same read-out and setting: under `CCOC(=O)/C(C#N)=C(O)\C(=C\c1ccc(Cl)cc1)NC(=O)c1ccc(NC(C)=O)cc1` stands 5.65% (inactive); under `CCC1(C)N=C(N)Nc2nc3ccccc3n21` (stereo not given), -18.2% (inactive).
As to `CCNC(=O)c1csnn1`, the growth inhibition was 2% (inactive).
On the same count and under the same terms, for `C[N+]1(CCC[N+]2(C)CCC3(CCCCC3)CC2)CCOCC1` the value was 16.8% (inactive); for `Cc1ccc2c(c1)CCC(=O)O2`, 3.4% (inactive).
On the same count and under the same terms, for `Nc1nc(=O)n(CCCCCCc2ccccc2)cc1-c1ccc(Cl)c(Cl)c1` the value was 0.45% (inactive); for `COc1ccc2c(c1)C1(C)CCC(=O)C(C)=C1CC2` (stereo not given), 14.4% (inactive); for `CCCCCCCCCCCCOC1OC(COC(C)=O)C(OC(C)=O)C(OC(C)=O)C1OC(C)=O` (stereo not given) (tested in a mixture with another compound), -14.4% (inactive).
On the same count and under the same terms, for `c1ccc(C(=C2CCC2)c2c3ccccc3cc3ccccc23)cc1` the value was -20.1% (inactive); for `COc1cccc(-c2nsc(=O)o2)c1`, 32.6% (inactive); for `CC1C(c2ccccc2)OC(c2ccccc2)N1C` (stereo not given), -15.2% (inactive).
As to `O=C(NO)Oc1cccc2ccccc12`, the growth inhibition is 5.85% (inactive).
The same measure, in the same setting: for `c1ccc2c(c1)CSc1ccccc1-2` the value was -3.65% (inactive).
Still for that read-out and setting: under `CN(C)N=Nc1ccccc1` stands 29.2% (inactive); under `Cc1cccc(-c2cccc(C)c2C)c1C`, 16.1% (inactive).
Same read-out and setting: under `COc1ccc(-c2coc3cc(O)cc(O)c3c2=O)cc1` stands 62.9% (inactive).
Take `COc1cc(Nc2cnc3ccc(C(F)(F)F)cc3n2)cc(OC)c1OC`: the growth inhibition is -3.5% (inactive).
As for `O=C(O)c1[nH]ncc1[N+](=O)[O-]`, the growth inhibition is 2.8% (inactive).
